# CYP2C9 activ: activators of human CYP2C9. P11712. recombinant CYP2C9, luciferin-H conversion, luminescence; active compounds read high; factor 1 = untreated enzyme, 0 = blocked. activation factor at 5 µM. 96,000 tested, 1.4% active;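 active means activation factor of 2 or more for CYP2C9 at a 5 µM dose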;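 further: 0 = sulfaphenazole-blocked wells and 1 = vehicle-only wells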
# Target sequence (P11712 whole entry, looked up): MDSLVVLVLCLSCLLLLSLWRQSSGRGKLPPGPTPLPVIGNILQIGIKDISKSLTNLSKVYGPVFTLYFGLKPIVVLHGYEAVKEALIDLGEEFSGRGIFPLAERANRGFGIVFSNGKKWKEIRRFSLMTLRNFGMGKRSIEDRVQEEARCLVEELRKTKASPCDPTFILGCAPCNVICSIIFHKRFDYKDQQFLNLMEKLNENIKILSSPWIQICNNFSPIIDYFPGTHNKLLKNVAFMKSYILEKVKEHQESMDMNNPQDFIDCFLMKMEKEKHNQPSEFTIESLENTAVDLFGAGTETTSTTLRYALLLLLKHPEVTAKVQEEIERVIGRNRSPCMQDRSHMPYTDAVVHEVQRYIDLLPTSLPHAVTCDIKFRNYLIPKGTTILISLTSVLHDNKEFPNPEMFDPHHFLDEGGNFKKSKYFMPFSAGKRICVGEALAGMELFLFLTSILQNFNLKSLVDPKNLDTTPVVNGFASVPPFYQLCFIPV
# CYP2C19 inhib: inhibitors of human CYP2C19; P33261; inhibition, % at 5 µM; 96,000 tested, 21% active; CYP2C19 Supersomes, luciferin-H EGE luminescence, 30 min;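 active means CYP2C19 inhibition above a set limit at 5 µM in the primary screen, cut at about 50% in these data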;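 further: plate controls were negative control wells for no effect and 2.5 mM tranylcypromine positive control for full effect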
# CYP2C9 inhib: blocks human cytochrome P450 2C9; P11712; CYP2C9 Supersomes, luciferin-H conversion, luminescence; inhibition, % at 5 µM; 96,000 tested, 20% active; AID 777;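 active means blocking of liver enzyme CYP2C9 beyond about 50% at 5 µM, limit read from the data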
# CYP2C19 act: activators of human cytochrome P450 2C19; recombinant CYP2C19, luciferin-H EGE luminescence; active compounds read high; 0 = fully inhibited enzyme, 1 = untreated enzyme; AID 1025; activation factor at 5 µM; P33261; 96,000 tested, under 10 active;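 active means activation factor of at least 2 at 5 µM in the primary screen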;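 further: 0 = wells with 2.5 mM tranylcypromine and 1 = vehicle-only wells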
# Cav3 T inh: human Cav3.2 channel inhibition, primary screen | O95180 | 100,000 tested, 4% active | Cav3.2-expressing cells, Fluo-4 calcium fluorescence FDSS; active compounds read low | AID 449739 | B-score at 10 µM;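 active means single-dose well whose peak fluorescence ratio is a statistical outlier from its plate by either plate-standardised score or position-corrected B-score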
# An asterisk follows results filed as active; / = no result shown. Hits are enriched below; roughly 27% of the tested compounds scored in any of these assays.
SMILES,CYP2C9 activ,CYP2C19 inhib,CYP2C9 inhib,CYP2C19 act,Cav3 T inh
Cc1noc(C)c1S(=O)(=O)Nc1ccc(C(=O)N2CCCCC2)cc1,0.5,23,52*,0.8,2
Cc1cc2cc(CNC(=O)c3cccc([N+](=O)[O-])c3)ccc2[nH]1,/,/,/,/,-2.2
Cc1cccc(-c2csc(NC(=O)c3cnccn3)c2C(=O)OC(C)C)c1,0.5,30,50*,0.7,0.19
CN(C)C(CNC(=O)CCCc1c[nH]c2ccccc12)c1ccco1 (stereo not drawn),1.3,29,-30,0.7,1.4
Cc1cc([N+](=O)[O-])nn1CC(=O)NNC(=S)Nc1ccc(F)cc1,1.1,0,-8,1,/
CC(=O)NCc1nc2ccccc2n1Cc1ccccc1C,1.1,16,-8,0.8,0.61
CC(=O)c1cc(CC=C(C)C)c(O)cc1O,0.2,32,80*,0.7,-2
CCC(=O)NC(Nc1ncc(C)s1)(C(=O)OC)C(F)(F)F (stereo not drawn),/,/,/,/,-0.15
CCN1CCN(c2nc3ccccc3nc2C(C#N)C(=O)OCc2ccccc2)CC1 (stereo not drawn),0.4,82*,57*,0.2,0.52
CC(=O)c1c(C)[nH]c(C(=O)CSc2nnc(C3CCCCC3)n2N)c1C,1,-4,4,1,0.069
O=C(CSCc1cccc(Br)c1)N=Nc1c(O)[nH]c2ccccc12,1.1,41,-11,0.6,-1.9
O=C1c2ccccc2C(=O)C12Cc1ccccc1N1CCN(c3ccccc3)CC12 (stereo not drawn),0.2,56*,76*,0.4,-3.3
O=C(COc1ccc2ccccc2c1)NNC(=O)Cc1cccc2ccccc12,/,/,/,/,-0.32
O=C1CSc2ccc(C(=O)NCCC3=CCCCC3)cc2N1,1.1,-2,-5,1,-0.03
O=C(c1ccc(S(=O)(=O)N2CCOCC2)cc1)N1CCCc2ccccc21,0.7,56*,28,0.4,-1.9
O=C(NCc1ccccn1)c1cn(CCc2ccccc2)nn1,1.1,-5,-13,1,0.58
COC(=O)c1ccccc1N1C(=O)C2C(C1=O)[C@H]1C=C[C@@H]2C1 (stereo partly drawn),0.9,25,15,0.7,-0.041
Fc1c(F)c(F)c(CSc2nc3ccccc3[nH]2)c(F)c1F,0.7,46,26,0.5,-3.9
COCCn1c(=N)c(C(=O)NCc2ccco2)cc2c(=O)n3ccccc3nc21,1,-13,-2,1.1,-1.5
O=C(Nc1ccc2c(c1)OCO2)C1CCCCN1S(=O)(=O)c1ccccc1 (stereo not drawn),0.4,98*,64*,0,0.34
O=C(CCCCC(=O)N1CCN(c2ccccc2)CC1)N1CCN(c2ccccc2)CC1,0.8,18,23,0.8,/
N#Cc1nc(-c2ccc(Cl)cc2)oc1NCc1cccc2c1OCO2,0.1,34,94*,0.7,0.93
COC(=O)C(C)Sc1nc2c(c(=O)[nH]c(=O)n2C)n1CCCc1ccccc1 (stereo not drawn),0.9,30,15,0.7,2.2
Cc1cccc(C)c1NC(=O)C1(N(Cc2ccco2)C(=O)CC2NC(=O)NC2=O)CCCC1 (stereo not drawn),0.9,-1,5,1,-0.64
CC(=O)NC(CC(=O)Nc1ccc(S(=O)(=O)N2CCCCC2)cc1)c1ccccc1 (stereo not drawn),0.3,69*,74*,0.3,-0.28
SMILES,CYP2C9 activ,CYP2C19 inhib,CYP2C9 inhib,CYP2C19 act,Cav3 T inh
CC(C)CNC(=O)CCCc1c[nH]c2ccccc12,2.1*,63*,-114,0.4,0.18
COC(=O)c1ccc(Oc2nc(N3CCCCC3)nc(N3CCOCC3)n2)cc1,0.7,32,30,0.7,-4.3*
O=c1c2ccccc2nc(-c2ccccc2)n1CCCN1CCOCC1,1.2,-14,-22,1.1,-0.003
CCOC(=O)N1CCN(c2nc(C)cc(C(F)(F)F)n2)CC1,0.6,66*,41,0.3,-0.7
CC(C)Cc1cc(C(=O)N2CCN(c3ccc(F)cc3)CC2)no1,0.3,76*,65*,0.2,-1.1
COc1ccc(Nc2nc(C)c3ccccc3n2)cc1,1,27,3,0.7,-0.48
Cc1[nH]c2ccc(C(=O)OCCN(C)C)cc2c1C,0.8,86*,23,0.1,1.9
O=C(Nc1ccccc1N1CCN(C(=O)c2ccc(Cl)cc2)CC1)c1cccnc1,0.1,88*,93*,0.1,0.15
O=C(CSc1nc2ccccc2c(=O)n1Cc1ccccc1)NCc1ccco1,1,9,0,0.9,0.19
O=C(Cn1nnc(-c2ccncc2)n1)Nc1ccc2c(c1)CCC2,0.2,91*,75*,0.1,-0.55
CC1CCCC(n2c(=S)[nH]c3ccccc3c2=O)C1C (stereo not drawn),0.8,54*,15,0.5,1.2
CCN1C(=O)N[C@@H](CCc2ccccc2)C(C(C)=O)=C1C,/,/,/,/,0.35
Cc1ccc(C)c(C(=O)CSc2nnnn2-c2cccnc2)c1,0.8,36,24,0.6,-1.2
COc1ccc(CC(=O)Nc2c3c(nn2-c2cccc(C)c2C)CS(=O)C3)cc1 (stereo not drawn),0.6,94*,38,0.1,0.39
Cc1ccc(C(=O)N/C(=C\c2cccs2)C(=O)NC2CCCCC2)cc1,1.2,7,-23,0.9,0.38
CCOc1ccccc1N(C(=O)c1snc(C(N)=O)c1N)C(C(=O)NCCC(C)C)c1ccco1 (stereo not drawn),0.5,40,50*,0.6,-2.3
O=C(COC(=O)c1ccc(N2CCCC2=O)cc1)NCc1ccco1,0.9,-3,14,1,0.64
CCOC(=O)C(C)Oc1nc(Oc2ccccc2)nc(N(C)C)n1 (stereo not drawn),0.7,57*,30,0.4,-2.8
CCOC(=O)Cn1c(=O)c2c(nc3n2CCCCN3c2ccc(C)cc2)n(C)c1=O,1,-2,2,1,1.7
COc1cccc(NS(=O)(=O)c2ccc3[nH]cc(C(=O)NC4CC4)c(=O)c3c2)c1,0.5,13,52*,0.9,2.4
NS(=O)(=O)c1cccc(NC(=O)Cn2cnc3ccccc3c2=O)c1,0.6,3,39,1,0.53
Cc1noc(C)c1COc1ccc(C(=O)OCc2nnc(-c3ccc(Cl)cc3)o2)cc1,0,79*,95*,0.2,-6.3*
Cc1cc(C(C#N)c2cccc(Cl)c2)n2ncnc2n1 (stereo not drawn),1.3,29,-31,0.7,/
FC(F)(F)c1ccc(/C=N/N2CCN(Cc3cccc4ccccc34)CC2)cc1,1,0,4,1,-0.14
CC1CC(NC(=O)Cc2ccc(Br)cc2)CC(C)(C)C1 (stereo not drawn),/,/,/,/,-7.4*
SMILES,CYP2C9 activ,CYP2C19 inhib,CYP2C9 inhib,CYP2C19 act,Cav3 T inh
COc1ccc(/C=N/NC(=O)c2nc(Cl)c(Cl)c(N)c2Cl)cc1COc1ccccc1F,0.1,62*,87*,0.4,-1.5
CCCCOC(=O)n1ccc(C(=O)Nc2ccccc2OC)n1,2.1*,10,-111,0.9,-0.5
CCCCNC(=O)[C@H](CSCc1ccccc1)N1Cc2ccccc2C1=O,/,/,/,/,-1.5
O=C(O/N=C/C1=C(Cl)c2ccccc2CC1)c1ccc(F)cc1,0.7,-10,28,1.1,-0.38
CCn1c(CSc2nc3ccccc3s2)n[nH]c1=S,0.6,73*,39,0.3,0.24
Cc1cccc(C)c1NC(=O)C(c1cccs1)N(Cc1ccco1)C(=O)Cn1nnc2ccccc21 (stereo not drawn),1,2,4,1,-2

# Screening data from PubChem BioAssay.
